Reference: PubChem BioAssay
Values joined by “and” are separate entries in the source; they are usually repeats but may differ in a detail not shown here. Equal values may be shown once. Results filed as inconclusive are left out. Active and inactive are the calls of the source.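 The calls were made as follows, unless noted: active = normalized viability below 100% at a tested concentration; inactive = the rest.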

What was measured:
[1] = viability loss in pontine glioma line – cell-based, SU-DIPG-XXV, MIPE5.0, CellTiter-Glo, qHTS, dose response (AID 1347065; cut-off not given, nearly all actives have AC50 up to about 26 µM;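 also: cells exposed to compound for 48 hours before ATP readout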); conditions: CellTiter-Glo ATP luminescence
[2] = SU-DIPG-VI glioma cell viability, MIPE4.0 library, CellTiter-Glo luminescence, qHTS (AID 1347066; cut-off not given, nearly all actives have AC50 up to about 30 µM;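 also: cells exposed to compound for 48 hours before readout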); conditions: CellTiter-Glo ATP luminescence
[3] = inhibitors of Cryptococcus chitosan production, flow cytometry, Cibacron Brilliant Red staining (AID 1347148; call rule not given here;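 also: compound exposure lasted three days at 37 degrees C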); conditions: Cryptococcus neoformans chitosan, stronger effect = lower value; at 10 µM unless noted
[4] = modifiers of HSF1 nuclear foci, imaging, Selleck Cancer Library (AID 1347162; in the data active = plate-normalised HSF1 focus index below about 0.46); conditions: human cells, at 10 µM; SSMD: measured here: HSF1 foci SSMD mean; cell count: measured here: cell number; plate-normalised HSF1 focus index: stronger effect = lower value
[5] = phospholipid biosynthesis inhibitors in animal cells, primary screen, cell-based, LOPAC library, screen 4 (AID 1347384; call rule not given here); conditions: phospholipid biosynthesis inhibition screen, at 10 µM
[6] = survival rescue of mitochondrial mutant cells in low glucose, primary screen, MELAS cybrids, Rieske KO mouse fibroblasts, CellTiter-Glo (AID 1508586;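 active = mean z-score across replicates of 1.96 or higher in either the MELAS or the Rieske mutant cell line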;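 also: z relative to plate mean and SD of compound and empty wells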)
[7] = ovarian cancer cell viability with rucaparib, profiling panel, oncology-focused library, rucaparib conditional (AID 1508598); conditions: patient-derived ovarian cancer cells, CellTiter-Glo viability, 144 h, stronger effect = lower value
[8] = viability rescue of complex I mutant cybrids, primary screen, cell-based, galactose medium, ATP luminescence (AID 1645843;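 active = z-score of at least 1.8 in each of two replicates, scored against plate mean and spread of sample wells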;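 also: positive z means more ATP and so rescue of galactose-driven cybrid death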); conditions: complex I mutant cybrid cells, 72 h, stronger effect = higher value
[9] = JHH-DIPG-1 glioma cell viability, MIPE5.0 library, CellTiter-Glo luminescence, qHTS (AID 1347067; cut-off not given, nearly all actives have AC50 up to about 26 µM;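 also: cells exposed to compound for 48 hours before readout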); conditions: JHH-DIPG-1 glioma viability, CellTiter-Glo ATP luminescence
[10] = SU-DIPG-XXV glioma cell viability, MIPE5.0 library, qHTS (AID 1347068; cut-off not given, nearly all actives have IC50 up to about 30 µM)
[11] = sensitizers of A549 cells to miR-34 induction, primary screen, imaging, A549 dox-inducible miR-34, nuclei and caspase counts (AID 1347080;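 active = compounds whose cell count with miR-34 switched on is under 0.7 times the count with it off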); conditions: A549 miR-34 inducible, Hoechst nuclei count, 48 h
[12] = target: NAD(+) hydrolase SARM1 (Homo sapiens) (UniProt Q6SZW1); experiment: SARM1 TIR NADase inhibitors, cell lysate, NAD-Glo luminescence (AID 1508614;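 active = compound whose remaining NAD level is above about 45 nM, limit read from the data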;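 also: higher remaining NAD means stronger inhibition of SARM1 NADase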); conditions: SAM-TIR HEK293T lysate NADase, at 1 µM, stronger effect = higher value
Sequence of NAD(+) hydrolase SARM1 (Homo sapiens) (Q6SZW1 whole entry, looked up, the tested form may be a part): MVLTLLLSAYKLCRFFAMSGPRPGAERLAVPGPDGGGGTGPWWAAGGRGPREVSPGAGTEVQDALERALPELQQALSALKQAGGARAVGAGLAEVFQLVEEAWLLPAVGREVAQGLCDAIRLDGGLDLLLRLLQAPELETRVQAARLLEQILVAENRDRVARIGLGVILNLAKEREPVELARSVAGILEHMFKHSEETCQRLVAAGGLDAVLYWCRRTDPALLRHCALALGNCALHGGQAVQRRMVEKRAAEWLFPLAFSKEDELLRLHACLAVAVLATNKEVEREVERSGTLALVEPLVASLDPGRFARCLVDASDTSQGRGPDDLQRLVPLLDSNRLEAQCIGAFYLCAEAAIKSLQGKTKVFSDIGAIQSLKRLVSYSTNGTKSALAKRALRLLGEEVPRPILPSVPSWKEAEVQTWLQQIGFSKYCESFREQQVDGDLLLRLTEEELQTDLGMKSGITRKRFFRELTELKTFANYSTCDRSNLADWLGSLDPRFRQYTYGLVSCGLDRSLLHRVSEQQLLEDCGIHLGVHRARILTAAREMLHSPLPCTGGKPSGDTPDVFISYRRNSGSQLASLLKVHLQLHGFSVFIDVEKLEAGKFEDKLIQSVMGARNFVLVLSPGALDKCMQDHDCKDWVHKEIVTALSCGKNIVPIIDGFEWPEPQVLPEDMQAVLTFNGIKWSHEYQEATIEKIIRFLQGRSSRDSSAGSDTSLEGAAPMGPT

[13] = target: Mitogen-activated protein kinase 7 (Homo sapiens) (UniProt Q13164); experiment: ERK5 transactivation activators in reporter cells, primary screen, cell-based, HTS (AID 1508626;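 active = luciferase signal above three times the same-plate solvent-only control wells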;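 also: luciferase driven by Gal4-ERK5 fusion binding five Gal4 sites before minimal TATA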); conditions: HeLa Gal4-ERK5 transactivation, 18 h, at 5 µM, stronger effect = higher value
Sequence of Mitogen-activated protein kinase 7 (Homo sapiens) (Q13164 whole entry, looked up, the tested form may be a part): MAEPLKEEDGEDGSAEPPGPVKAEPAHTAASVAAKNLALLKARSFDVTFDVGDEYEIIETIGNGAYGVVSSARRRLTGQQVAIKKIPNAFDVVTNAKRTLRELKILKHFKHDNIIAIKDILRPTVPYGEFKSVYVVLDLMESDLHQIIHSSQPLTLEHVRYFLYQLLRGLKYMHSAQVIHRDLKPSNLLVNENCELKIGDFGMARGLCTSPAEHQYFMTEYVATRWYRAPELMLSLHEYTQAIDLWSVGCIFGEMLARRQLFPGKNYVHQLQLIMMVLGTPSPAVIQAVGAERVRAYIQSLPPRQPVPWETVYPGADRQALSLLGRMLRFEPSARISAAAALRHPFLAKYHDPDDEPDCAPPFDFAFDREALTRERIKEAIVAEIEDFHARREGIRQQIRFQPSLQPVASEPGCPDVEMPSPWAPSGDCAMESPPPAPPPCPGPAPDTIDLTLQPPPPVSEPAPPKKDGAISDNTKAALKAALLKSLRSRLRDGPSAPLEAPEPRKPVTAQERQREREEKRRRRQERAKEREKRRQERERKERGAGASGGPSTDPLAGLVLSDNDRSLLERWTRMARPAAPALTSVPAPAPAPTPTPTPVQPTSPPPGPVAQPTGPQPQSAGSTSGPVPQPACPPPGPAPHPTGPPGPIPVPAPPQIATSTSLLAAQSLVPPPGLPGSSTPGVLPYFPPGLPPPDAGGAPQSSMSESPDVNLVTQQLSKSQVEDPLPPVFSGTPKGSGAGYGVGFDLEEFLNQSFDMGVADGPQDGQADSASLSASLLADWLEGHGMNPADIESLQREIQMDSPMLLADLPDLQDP

[14] = MELAS cybrid survival, CellTiter-Glo 48 h, stronger effect = higher value
[15] = Rieske KO mouse fibroblast survival, CellTiter-Glo 72 h
[16] = at 0.000305 µM, OCI-C5x cells, with rucaparib 10 µM, 100% = cells with rucaparib alone
[17] = at 0.000305 µM, OCI-C5x cells, without rucaparib
[18] = at 0.000305 µM, OCI-P5x cells, with rucaparib 20 µM, 100% = cells with rucaparib alone
[19] = at 0.000305 µM, OCI-P5x cells, without rucaparib
[20] = at 0.00122 µM, OCI-C5x cells, with rucaparib 10 µM, 100% = cells with rucaparib alone
[21] = at 0.00122 µM, OCI-C5x cells, without rucaparib
[22] = at 0.00122 µM, OCI-P5x cells, with rucaparib 20 µM, 100% = cells with rucaparib alone
[23] = at 0.00122 µM, OCI-P5x cells, without rucaparib
[24] = at 0.00488 µM, OCI-C5x cells, with rucaparib 10 µM, 100% = cells with rucaparib alone
[25] = at 0.00488 µM, OCI-C5x cells, without rucaparib
[26] = at 0.00488 µM, OCI-P5x cells, with rucaparib 20 µM, 100% = cells with rucaparib alone
[27] = at 0.00488 µM, OCI-P5x cells, without rucaparib
[28] = at 0.0195 µM, OCI-C5x cells, with rucaparib 10 µM, 100% = cells with rucaparib alone
[29] = at 0.0195 µM, OCI-C5x cells, without rucaparib
[30] = at 0.0195 µM, OCI-P5x cells, with rucaparib 20 µM, 100% = cells with rucaparib alone
[31] = at 0.0195 µM, OCI-P5x cells, without rucaparib
[32] = at 0.0781 µM, OCI-C5x cells, with rucaparib 10 µM, 100% = cells with rucaparib alone
[33] = at 0.0781 µM, OCI-C5x cells, without rucaparib
[34] = at 0.0781 µM, OCI-P5x cells, with rucaparib 20 µM, 100% = cells with rucaparib alone
[35] = at 0.0781 µM, OCI-P5x cells, without rucaparib
[36] = at 0.313 µM, OCI-C5x cells, with rucaparib 10 µM, 100% = cells with rucaparib alone
[37] = at 0.313 µM, OCI-C5x cells, without rucaparib
[38] = at 0.313 µM, OCI-P5x cells, with rucaparib 20 µM, 100% = cells with rucaparib alone
[39] = at 0.313 µM, OCI-P5x cells, without rucaparib
[40] = at 1.25 µM, OCI-C5x cells, with rucaparib 10 µM, 100% = cells with rucaparib alone
[41] = at 1.25 µM, OCI-C5x cells, without rucaparib
[42] = at 1.25 µM, OCI-P5x cells, with rucaparib 20 µM, 100% = cells with rucaparib alone
[43] = at 1.25 µM, OCI-P5x cells, without rucaparib
[44] = at 5 µM, OCI-C5x cells, with rucaparib 10 µM, 100% = cells with rucaparib alone
[45] = at 5 µM, OCI-C5x cells, without rucaparib
[46] = at 5 µM, OCI-P5x cells, with rucaparib 20 µM, 100% = cells with rucaparib alone
[47] = at 5 µM, OCI-P5x cells, without rucaparib
[48] = stronger effect = lower value, cell number ratio, induced over uninduced
[49] = measured here: relative caspase fold change +Dox/-Dox
[50] = measured here: total cells with miR-34 induction, stronger effect = lower value
[51] = measured here: total cells without miR-34 induction

COC(=O)Nc1nc2ccc(C(=O)c3cccs3)cc2[nH]1
6830: cell count [4]
active: AC50 [1] 118 nM | AC50 [2] 3720 nM | viability [7, 18] 89% | viability [7, 19] 84.1% | viability [7, 22] 88% | viability [7, 23] 90.4% | viability [7, 26] 87.3% | viability [7, 27] 58% | viability [7, 28] 96.1% | viability [7, 29] 74% | viability [7, 30] 68.5% | viability [7, 31] 32.7% | viability [7, 32] 71.2% | viability [7, 33] 69.2% | viability [7, 34] 62.5% | viability [7, 35] 35.1% | viability [7, 36] 89% | viability [7, 37] 97.5% | viability [7, 38] 77.5% | viability [7, 39] 52.1% | viability [7, 40] 56.8% | viability [7, 41] 60.1% | viability [7, 42] 67.3% | viability [7, 43] 48% | viability [7, 44] 55.3% | viability [7, 45] 38.7% | viability [7, 46] 52.5% | viability [7, 47] 14.7%
0.709 and -0.844 and -0.416: z-score [6, 15]
3.16: SSMD [4]
inactive: fold fluorescence [3] 18.7 [at 165.9 µM] | plate-normalised HSF1 focus index [4] 1.2 | outcome [5] | z-score [6, 14] -0.757 and 1.39 and -3.68 | viability [7, 16] 120% | viability [7, 17] 106% | viability [7, 20] 116% | viability [7, 21] 108% | viability [7, 24] 112% | viability [7, 25] 108% | z-score [8] -0.685 and -1.18 and -0.46

Cc1ccc(S(=O)(=O)NC(=O)NN2CC3CCCC3C2)cc1 (centres undefined)
9450 and 9180 and 11600: cell count [11, 51]
1.81 and 0.848 and 0.946: fold change [11, 49]
inactive: outcome [1] | outcome [9] | outcome [10] | fold change [11, 48] 0.889 and 0.88 | z-score [6, 14] -0.361 and -0.892 and 0.121 | remaining NAD [12] 10 nM | luciferase signal [13] 36 AU | z-score [8] 0.595
0.53 and -0.111 and 0.139: z-score [6, 15]
8400 and 8080 and 10300: cell count [11, 50]

COc1cc2c(N3CCN(C(=O)Nc4ccc(OC(C)C)cc4)CC3)ncnc2cc1OCCCN1CCCCC1
active: viability [7, 18] 86.7% | viability [7, 19] 88.3% | viability [7, 22] 97% | viability [7, 23] 88.4% | viability [7, 25] 97.5% | viability [7, 27] 96.8% | viability [7, 29] 98.4% | viability [7, 31] 92.4% | viability [7, 35] 94.2% | viability [7, 39] 90.4% | viability [7, 43] 90% | viability [7, 47] 86.2%
8380 and 5450: cell count [11, 51]
7020: cell count [4]
0.343: z-score [6, 15]
inactive: outcome [1] | outcome [9] | outcome [10] | fold change [11, 48] 0.882 and 0.979 | plate-normalised HSF1 focus index [4] 1.05 | z-score [6, 14] -0.531 | viability [7, 16] 113% | viability [7, 17] 103% | viability [7, 20] 104% | viability [7, 21] 105% | viability [7, 24] 112% | viability [7, 26] 114% | viability [7, 28] 109% | viability [7, 30] 130% | viability [7, 32] 113% | viability [7, 33] 105% | viability [7, 34] 115% | viability [7, 36] 119% | viability [7, 37] 113% | viability [7, 38] 146% | viability [7, 40] 123% | viability [7, 41] 117% | viability [7, 42] 105% | viability [7, 44] 158% | viability [7, 45] 138% | viability [7, 46] 115% | remaining NAD [12] 10 nM
0.871: SSMD [4]
7400 and 5330: cell count [11, 50]
1.09 and 0.885: fold change [11, 49]
